Out of some 310,000 compounds screened, about 11,000 (3.5%) were called active. Where a call stands in place of a potency, no number is given. Another 8% or so got no clear call; they are omitted. The call rests on the fitted dose curve; in most records, active means well fitted inhibition curve with a large enough effect; inconclusive means small, poorly fitted or top-dose-only effect, or effect the other way; inactive means flat fitted curve, though single readings scatter. Only a selection was taken, and actives are over-represented in it overall.
Assay: VP16 counterscreen qHTS for inhibitors of ROR gamma transcriptional activity;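 further: Gal4-VP16 expression switched on by copper sulfate through the metallothionein promoter; nearly all actives have a fitted effect of over 50% in size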
Conditions: Drosophila S2 Gal4-VP16 UAS-luciferase, luminescence, 20 h; series mostly up to 53.6 µM
Potency means the concentration at half of the fitted maximal effect.

SMILES	Potency
O=C1N=C(N2CCc3ccccc3C2)S/C1=C\c1ccc(O)cc1	1.58 µM (active)
COC(=O)c1ccc(NC(=S)NN2CCOCC2)cc1	inactive
O=C(COc1ncnc2ccccc12)NC(=O)NCc1ccccc1	inactive
COC(=O)c1sccc1NC(=O)COc1ccc(Cl)cc1	inactive
COc1ccccc1C(=O)N1CC2(C)CC1CC(C)(C)C2 (stereo not drawn)	inactive
Cc1cccc(NC(=S)NC(=O)c2ccc(Br)o2)c1	inactive
Cc1ccc(SC(CC(=O)c2ccc(C(C)(C)C)cc2)C(=O)O)cc1 (stereo not drawn)	5.01 µM (active)
CCCCC[C@H]1CN(C2CCCCC2)C(=O)[C@@H]1CC(=O)NCc1ccc(OC)cc1	inactive
Cc1ccc(S(=O)(=O)c2nc(-c3cccs3)oc2NCc2cccnc2)cc1	inactive
FC(F)(F)c1cccc(N/N=C/c2ccccc2)c1	inactive
Cc1ccc2nc(SCC(=O)NC3CCCC3)[nH]c2c1	inactive
C=CCn1c(CCc2ccc(OC(C)C)cc2)n[nH]c1=S	inactive
O=c1oc2ccccc2cc1-c1csc(Nc2ccc(O)cc2)n1	inactive
Cc1ccccc1NC(=O)Nc1ccccc1N1CCCCC1	inactive
COc1cccc(N(CC(=O)NCc2ccccc2)C(=O)CCC(=O)Nc2nccs2)c1	inactive
COc1cc(/C=N/Nc2nc3ccccc3s2)ccc1O	inactive
O=C(CCCO)N/N=C/c1cc(Br)ccc1O	12.6 µM (active)
CC(=O)c1c(C)[nH]c(C(=O)COC(=O)c2cccc(S(=O)(=O)N(C)c3ccccc3)c2)c1C	5.62 µM (active)
Cc1cc(NC(=O)CSc2nc(=O)cc(N)n2-c2ccc(F)cc2)no1	inactive
CC(=O)c1cccc(NC(=O)CN2C(=O)c3cccnc3Oc3ccc(Cl)cc32)c1	inactive
CC1CN/C(=C\C(=O)c2ccc(Br)cc2)C(=O)N1 (stereo not drawn)	11.2 µM (active)
COc1cc(/C=N/NC(=O)Cc2ccccc2)cc(OC)c1OC	inactive
Cc1nc2ccccc2c(=O)n1Cc1ccc([N+](=O)[O-])cc1	inactive
C=CCn1c(SCc2csc(C)n2)nc2scc(-c3ccc(C)o3)c2c1=O	inactive
COc1cccc(CNC(=O)COc2cc(O)c3c(c2)OC(C)(C)CC3=O)c1	inactive
S=c1[nH]nc(-c2ccncc2)n1/N=C/c1ccccc1Cl	inactive
O=C(CCCn1c(SCC(=O)c2ccccc2)nc2ccccc2c1=O)NCC1CCCO1 (stereo not drawn)	inactive
Cn1c(-c2ccc(F)cc2)cnc1SCC(=O)NNC(=O)Cc1ccccc1	inactive
